The values that follow come from PubChem BioAssay.

Test [1] relates to XIP peptide (Xip251-270) binding. Nature of the test: XIP fragment 251-270 binding compounds – biochemical, small-molecule microarray, fluorescence 635/667 nm, 0.1 µg/mL protein, primary screen (AID 1182). Conditions: fluorescent protein binding, 635 nm, higher = more signal, called active from +8 up or from −8 down.
The next test deals with XIP peptide (Xip251-270). Nature of the test: compounds binding XIP fragment 251-270 – biochemical, small-molecule microarray, fluorescence 635/667 nm, 0.5 µg/mL protein, primary screen (AID 1183). The conditions noted are these: fluorescence 635 nm, higher = more signal.
Test [2] is described as follows: blood-stage malaria parasite viability loss – strain 3D7, DAPI fluorescence, 100 nL, primary screen (AID 1184).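 Also: parasites grown inside human red blood cells in medium with human serum.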 Conditions: P. falciparum 3D7 growth, 3 d, higher = more signal.
Test [3] addresses Homeobox protein Hox-A13 (Mus musculus) (UniProt Q62424). Nature of the test: disruptors of Hoxa13 oligonucleotide interaction – biochemical, fluorescence polarization, labeled oligonucleotide, primary screen (AID 1185). The conditions noted are these: Hoxa13:DNA binding, 15 min, higher = more signal, called active from +8 up or from −8 down. (Fluorescence polarisation rises when a labelled molecule tumbles more slowly, as on binding a larger partner.)

Test [4] is described as follows: blockers of DNA damage checkpoint Chk1 activation – imaging, HeLa, hydroxyurea, phospho-Chk1 antibody, percent positive cells, primary screen (AID 1186). Conditions: hydroxyurea-induced phospho-Chk1 immunofluorescence imaging, higher = more signal.
Test [5] can be described thus: blockers of DNA damage checkpoint Chk1 activation – imaging, HeLa, hydroxyurea, phospho-Chk1 nuclear intensity, primary screen (AID 1187). The conditions noted are these: hydroxyurea-induced phospho-Chk1 immunofluorescence imaging, higher = more signal.

Each structure is given as a SMILES string. Calls of active or inactive are those of the source. Unless noted, no rule for the calls is given here.

Chain of Homeobox protein Hox-A13 (Mus musculus) (Q62424 whole entry, looked up): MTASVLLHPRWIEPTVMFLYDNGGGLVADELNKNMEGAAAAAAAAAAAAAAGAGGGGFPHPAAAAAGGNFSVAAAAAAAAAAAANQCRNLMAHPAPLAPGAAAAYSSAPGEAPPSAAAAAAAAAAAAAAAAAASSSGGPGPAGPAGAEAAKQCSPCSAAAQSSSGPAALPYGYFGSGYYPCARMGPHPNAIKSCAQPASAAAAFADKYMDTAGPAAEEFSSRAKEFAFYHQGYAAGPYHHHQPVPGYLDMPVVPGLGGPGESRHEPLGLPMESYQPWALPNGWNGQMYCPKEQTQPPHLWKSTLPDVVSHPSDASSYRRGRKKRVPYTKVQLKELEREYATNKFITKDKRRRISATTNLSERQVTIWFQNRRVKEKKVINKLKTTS

`COc1ccc([Si](C)(C)[C@H]2[C@H](CCO)O[C@@]3(C(=O)N(Cc4ccccc4)c4ccc(N5C(=O)COc6ccccc65)cc43)[C@@H]2C)cc1`: the figures for the composite z-score (in test [1]; in the test on XIP peptide (Xip251-270)) were 0.577 (inactive) and 0.473, respectively. Further, the z-score was -1.09 in test [2], -0.771 (inactive) in test [3], -0.584 (inactive) in test [4] and -0.791 (inactive) in test [5].

Turning to `C=CCC(OC(C)=O)[C@@H]1[C@@H](N(Cc2ccc(-c3ccccc3)cc2)C(=O)c2ccc(C)cc2)c2cc(OCCCO)ccc2N1C(=O)c1ccc2ccccc2n1` (stereo not given in full), the composite z-score in test [1] is -0.218 (inactive); in the test on XIP peptide (Xip251-270), -0.876. Besides, the z-score in test [2] was -0.62; in test [3] it was -1.29 (inactive); in test [4] it was -0.641 (inactive); in test [5], -0.346 (inactive).

Turning to `O=C1C[C@@](C(=O)O)(c2ccc([N+](=O)[O-])cc2)[C@@H](c2ccc(CO)cc2I)N1CC12CC3CC(CC(C3)C1)C2`, the composite z-score is 0.862 (inactive) in test [1] and 0.771 in the test with XIP peptide (Xip251-270). The z-score in test [2] is -1.92; in test [3], -5.13 (inactive); in test [4] it was 0.288 (inactive); in test [5], 0.285 (inactive).

`C#C[C@H](O[Si](C#CCCCCCC)(C(C)C)C(C)C)c1ccccc1`: the composite z-score was 0.0004 (inactive) in test [1] and -0.113 with XIP peptide (Xip251-270). Also, the z-score is -1.32 in test [2], -1.2 (inactive) in test [3], -0.0616 (inactive) in test [4] and -0.0839 (inactive) in test [5].

Turning to `C=CCOC(=O)[C@@H]1[C@H]2C(=O)O[C@H](c3ccccc3)[C@H](c3ccccc3)N2[C@H](c2ccc(OCCOC(=O)[C@H]3C[C@H]4C(=O)N[C@@H](Cc5ccccc5)C(=O)N4[C@H]3c3ccc(O)cc3)cc2)[C@@]12C(=O)Nc1ccc(I)cc12`, the composite z-score in test [1] was 2.09 (inactive); in the test on XIP peptide (Xip251-270) it was 0.81. Also, the z-score is 0.265 in test [2], 6.27 (inactive) in test [3], -0.177 (inactive) in test [4] and -0.343 (inactive) in test [5].

Regarding `CC(C)OC(=O)C1=CCC(c2cccc(Cl)c2)O1` (stereo not given), the composite z-score in test [1] is 0.0142 (inactive); with XIP peptide (Xip251-270) it was 0.677. Besides, the z-score in test [2] was -1.39; in test [3], -0.554 (inactive); in test [4] it was 0.147 (inactive); in test [5] it was 0.0282 (inactive).

Take `CN(C)CCCC[C@@H]1NC(=O)[C@@H]2C[C@H](C(=O)NCCCCCCN)[C@H](c3ccc(O)cc3)N2C1=O`: the values for the composite z-score (in test [1]; in the test on XIP peptide (Xip251-270)) were 0.674 (inactive) and 0.0252, respectively. The z-score was 0.0094 in test [2], -2.65 (inactive) in test [3], 0.136 (inactive) in test [4] and -0.366 (inactive) in test [5].

Consider `CC(=O)n1cc(C(O)C2C=CC3C(=O)N(c4ccccc4)C(=O)C3N2Nc2ccc(C#N)cc2)c2ccccc21` (stereo not given), for which the composite z-score in test [1] is 1.16 (inactive); in the test on XIP peptide (Xip251-270) it was 0.786. Moreover, the z-score in test [2] is 0.429; in test [3], -3.54 (inactive); in test [4] it was -0.199 (inactive); in test [5] it was -0.217 (inactive).

As for `C=CC[C@@]1(C(=O)NCc2ccccc2)N=C(c2ccc(OCCCO)cc2)O[C@@H]1c1ccccc1CN=[N+]=[N-]`, the values for the composite z-score (in test [1]; with XIP peptide (Xip251-270)) were -0.0368 (inactive) and 0.496, respectively. Also, the z-score in test [2] is -2.28; in test [3], -10.5 (active); in test [4] it was 0.168 (inactive); in test [5] it was 0.43 (inactive).

On to `C=CCOC(=O)[C@@H]1[C@H]2C(=O)O[C@H](c3ccccc3)[C@H](c3ccccc3)N2[C@H](c2ccc(OCCOC(=O)[C@H]3C[C@H]4C(=O)N[C@@H](CC(C)C)C(=O)N4[C@H]3c3cccc(OCCO)c3)cc2)[C@@]12C(=O)Nc1ccc(I)cc12`, for which the composite z-score is 0.559 (inactive) in test [1] and 0.824 with XIP peptide (Xip251-270). Besides, the z-score in test [2] was -1.68; in test [3] it was 2.41 (inactive); in test [4], 0.537 (inactive); in test [5] it was 0.273 (inactive).

Consider `C=CCNC(=O)[C@@H]1[C@H]2C(=O)O[C@H](c3ccccc3)[C@H](c3ccccc3)N2[C@H](c2ccccc2OCCO)[C@@]12C(=O)N(C(=O)OCCOC)c1ccc(C#CCC(C(=O)OC)C(=O)OC)cc12`, for which the composite z-score is 2.28 (inactive) in test [1] and 0.878 in the test with XIP peptide (Xip251-270). Moreover, the z-score is -2.14 in test [2], -0.757 (inactive) in test [3], 0.071 (inactive) in test [4] and 0.361 (inactive) in test [5].

As for `COc1ccc([Si](C)(C)[C@H]2[C@H](CC(=O)N3CCC[C@H]3CO)O[C@@]3(C(=O)N(c4ccccc4)c4ccccc43)[C@@H]2C)cc1`, the composite z-score in test [1] was 0.511 (inactive); with XIP peptide (Xip251-270), 0.531. For the same compound, the z-score was -0.887 in test [2], -3.87 (inactive) in test [3], -1.18 (inactive) in test [4] and -0.219 (inactive) in test [5].

Turning to `[N-]=[N+]=NCc1ccccc1[C@@H]1OC(c2ccc(OCCCO)cc2)=N[C@]1(Cc1ccccc1N=[N+]=[N-])C(N)=O`, the composite z-score in test [1] was 0.411 (inactive); with XIP peptide (Xip251-270), 0.785. The z-score in test [2] was -1.63; in test [3], -3.75 (inactive); in test [4], 0.135 (inactive); in test [5], 0.278 (inactive).

Take `O=P(NCC1(CC2(c3ccccc3)CO2)CC1)(c1ccccc1)c1ccccc1` (stereo not given): the figures for the composite z-score (in test [1]; in the test on XIP peptide (Xip251-270)) were 0.588 (inactive) and 0.822, respectively. Further, the z-score in test [2] was 0.561; in test [3] it was -3.26 (inactive); in test [4], -0.124 (inactive); in test [5], -0.208 (inactive).

For `CCCC[C@H]1OB(O)C[C@H]2C1=C(COc1ccccc1)C[C@H]1C(=O)N(Cc3ccccc3)C(=O)[C@H]12`, the composite z-score was -0.0195 (inactive) in test [1] and -0.0475 in the test on XIP peptide (Xip251-270). In addition, the z-score in test [2] was 0.589; in test [3] it was -6.65 (inactive); in test [4], 0.0918 (inactive); in test [5], 0.206 (inactive).
